The values below come from ChEMBL document CHEMBL2218924, “A broad activity screen in support of a chemogenomic map for kinase signalling research and drug discovery” (Biochem J, 2013).

In general, residual activity refers to the signal under treatment as a percentage of the control signal.

For test [1], the target named is T1, CDK9/cyclin T1 (Homo sapiens) (UniProt O60563+P50750). Conditions: at 1 µM.
Test [2] addresses T1, CDK9/cyclin T1 (Homo sapiens). Conditions: at 10 µM.
Test [3] addresses T2, Serine/threonine-protein kinase Chk1 (Homo sapiens) (UniProt O14757).
T2 sequence (whole entry): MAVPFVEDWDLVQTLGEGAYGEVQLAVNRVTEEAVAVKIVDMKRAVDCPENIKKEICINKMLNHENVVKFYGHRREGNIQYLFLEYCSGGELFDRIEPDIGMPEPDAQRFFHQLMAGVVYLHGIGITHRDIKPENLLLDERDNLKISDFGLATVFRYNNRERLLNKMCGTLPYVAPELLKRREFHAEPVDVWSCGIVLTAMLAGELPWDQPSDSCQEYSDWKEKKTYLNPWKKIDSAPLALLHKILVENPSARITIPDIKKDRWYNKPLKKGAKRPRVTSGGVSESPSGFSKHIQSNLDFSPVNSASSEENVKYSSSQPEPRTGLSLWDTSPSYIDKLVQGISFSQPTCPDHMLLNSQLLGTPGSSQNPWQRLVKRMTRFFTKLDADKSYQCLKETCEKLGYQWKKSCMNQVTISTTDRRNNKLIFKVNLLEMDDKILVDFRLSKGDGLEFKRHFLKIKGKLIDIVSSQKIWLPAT
Conditions: at 1 µM.

Test [4] has as its target T2, Serine/threonine-protein kinase Chk1 (Homo sapiens). Conditions: at 10 µM.
Test [5] addresses Serine/threonine-protein kinase Chk2 (Homo sapiens) (UniProt O96017). Conditions: at 1 µM.
The target is the same in test [6]. Conditions: at 10 µM.
In test [7] the target is Casein kinase I isoform gamma-1 (Homo sapiens) (UniProt Q9HCP0). Conditions: at 1 µM.
Sequence of Casein kinase I isoform gamma-1 (Homo sapiens) (Q9HCP0 whole entry, looked up, canonical isoform): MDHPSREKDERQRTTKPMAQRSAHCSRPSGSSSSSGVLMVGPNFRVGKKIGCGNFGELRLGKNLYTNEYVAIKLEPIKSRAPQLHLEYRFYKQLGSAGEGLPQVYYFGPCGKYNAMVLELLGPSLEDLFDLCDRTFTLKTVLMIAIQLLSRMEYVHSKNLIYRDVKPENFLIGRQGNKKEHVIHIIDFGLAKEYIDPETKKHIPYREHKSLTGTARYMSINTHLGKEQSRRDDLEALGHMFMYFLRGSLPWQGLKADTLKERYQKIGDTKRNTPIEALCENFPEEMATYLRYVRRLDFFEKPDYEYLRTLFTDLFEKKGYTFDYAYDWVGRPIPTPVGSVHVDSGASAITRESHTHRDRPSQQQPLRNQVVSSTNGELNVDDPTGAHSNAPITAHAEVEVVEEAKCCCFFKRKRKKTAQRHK
For test [8] the target is unchanged. Conditions: at 10 µM.
Test [9] deals with Casein kinase I isoform delta (Homo sapiens) (UniProt P48730). Conditions: at 1 µM.
Sequence of Casein kinase I isoform delta (Homo sapiens) (P48730 whole entry, looked up, canonical isoform): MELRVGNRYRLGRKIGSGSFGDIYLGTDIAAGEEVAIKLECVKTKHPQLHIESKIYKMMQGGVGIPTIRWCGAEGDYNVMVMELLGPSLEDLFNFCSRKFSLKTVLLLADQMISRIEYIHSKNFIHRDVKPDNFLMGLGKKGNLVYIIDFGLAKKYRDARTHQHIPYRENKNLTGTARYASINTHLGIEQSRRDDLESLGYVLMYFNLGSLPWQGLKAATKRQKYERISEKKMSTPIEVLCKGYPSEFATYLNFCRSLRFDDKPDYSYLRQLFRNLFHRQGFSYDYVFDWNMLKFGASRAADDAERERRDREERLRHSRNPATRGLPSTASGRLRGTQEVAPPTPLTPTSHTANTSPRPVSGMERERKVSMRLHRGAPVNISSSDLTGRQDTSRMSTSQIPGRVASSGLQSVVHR
The target is the same in test [10]. Conditions: at 10 µM.

Sequence of Serine/threonine-protein kinase Chk2 (Homo sapiens) (O96017 whole entry): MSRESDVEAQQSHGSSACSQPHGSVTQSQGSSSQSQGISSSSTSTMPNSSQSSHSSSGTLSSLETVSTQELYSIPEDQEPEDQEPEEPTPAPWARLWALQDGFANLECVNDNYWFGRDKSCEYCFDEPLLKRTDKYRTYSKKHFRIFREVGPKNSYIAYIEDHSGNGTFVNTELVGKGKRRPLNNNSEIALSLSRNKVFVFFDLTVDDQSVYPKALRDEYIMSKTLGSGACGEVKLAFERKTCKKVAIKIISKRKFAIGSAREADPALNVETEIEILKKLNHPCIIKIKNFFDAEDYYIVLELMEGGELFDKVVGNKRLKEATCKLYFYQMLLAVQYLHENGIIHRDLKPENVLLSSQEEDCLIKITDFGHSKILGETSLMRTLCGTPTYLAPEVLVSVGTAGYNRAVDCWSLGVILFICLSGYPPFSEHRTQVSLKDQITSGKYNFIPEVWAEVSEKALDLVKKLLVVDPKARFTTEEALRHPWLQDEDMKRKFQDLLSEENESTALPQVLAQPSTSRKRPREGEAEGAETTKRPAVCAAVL

For the compound `O=C(Nc1cccc(Nc2cc(Nc3cccc(C(F)(F)F)c3)ncn2)c1)C1CC1`, the residual activity in test [1] is 85%; in test [2], 62%; in test [3], 89%; in test [4] it was 86%; in [5], 97%; in test [6], 74%. For the same compound, the residual activity came to 85% in [7], 66% in test [8], 85% in [9] and 54% in [10].
As for `COc1cc2ncnc(Nc3ccc(Oc4ccccc4)cc3)c2cc1OC`, the residual activity in [1] stood at 99%; in test [2], 93%; in test [3], 76%; in test [4], 88%; in [5] it was 24%; in test [6], 8%. For the same compound, the residual activity is 93% in test [7], 89% in test [8], 83% in test [9] and 101% in test [10].
`O=Nc1c(-c2c(O)[nH]c3ccccc23)[nH]c2ccccc12`: the residual activity worked out at 26% in test [1]; 11% in [2]; 65% in test [3]; 30% in [4]; 13% in test [5]; 2% in test [6]. The residual activity in test [7] was 57%; in test [8], 19%; in test [9], 14%; in test [10], 4%.
On to `Nc1ccc2ncnc(NCCc3ccc(Oc4ccccc4)cc3)c2c1`, for which the residual activity in test [1] came out at 94%; in [2] it was 107%; in test [3] it was 94%; in test [4], 72%; in [5], 52%; in test [6], 17%. The residual activity in test [7] is 87%; in test [8], 82%; in test [9] it was 77%; in test [10] it was 53%.
In the case of `COc1ccc(S(=O)(=O)N(CCO)c2ccccc2CN(C)C/C=C/c2ccc(Cl)cc2)cc1`, the residual activity in [1] amounted to 87%; in test [2] it was 113%; in test [3] it was 92%; in [4] it was 89%; in test [5], 103%; in test [6], 73%. For the same compound, the residual activity amounted to 103% in test [7], 75% in test [8], 87% in [9] and 66% in test [10].
As for `N#C/C(=C(\N)Sc1ccc(N)cc1)c1ccccc1C(F)(F)F`, the residual activity in [1] came to 81%; in test [2] it was 96%; in test [3], 90%; in [4], 86%; in [5], 94%; in [6] it was 81%. Also, the residual activity turned out to be 103% in test [7], 87% in [8], 87% in test [9] and 82% in test [10].
Take `O=C1NC(=O)c2cc(Nc3ccc(F)cc3)c(Nc3ccc(F)cc3)cc21`: the residual activity in test [1] came to 100%; in test [2] it was 88%; in test [3], 85%; in test [4] it was 103%; in test [5] it was 84%; in [6], 77%. For the same compound, the residual activity in test [7] was 86%; in test [8], 68%; in test [9], 84%; in test [10], 45%.
As for `CC#CC(=O)Nc1cc2c(Nc3ccc(F)c(Cl)c3)ncnc2cn1`, the residual activity in test [1] amounted to 97%; in test [2], 96%; in [3] it was 89%; in [4], 98%; in [5], 99%; in test [6], 108%. The residual activity in [7] amounted to 89%; in test [8], 95%; in [9] it was 93%; in [10] it was 106%.
As to `COc1cc2ncnc(Nc3ccc(O)c(Br)c3)c2cc1OC`, the residual activity was determined as 91% in [1]; 41% in test [2]; 80% in test [3]; 70% in test [4]; 46% in [5]; 11% in test [6]. For the same compound, the residual activity in test [7] is 90%; in test [8], 41%; in test [9] it was 81%; in test [10], 38%.
As for `Ic1cccc(CSc2nnc(-c3ccncc3)o2)c1`, the residual activity in test [1] was 75%; in [2] it was 87%; in test [3], 57%; in test [4], 49%; in test [5], 72%; in test [6], 65%. Moreover, the residual activity amounted to 101% in test [7], 84% in test [8], 83% in test [9] and 75% in test [10].
On to `O=C(O)c1ccc2c3c1cccc3c(=O)n1c3ccccc3nc21`, for which the residual activity is 75% in [1]; 30% in test [2]; 99% in test [3]; 94% in [4]; 86% in test [5]; 38% in test [6]. The residual activity in test [7] stood at 99%; in test [8] it was 65%; in [9], 87%; in [10], 58%.
With `O=C1Nc2ccccc2/C1=C1/Nc2ccccc2/C1=N\OCCC(O)CO` (stereo not given), the residual activity is 12% in test [1]; 7% in [2]; 68% in test [3]; 33% in test [4]; 26% in test [5]; 3% in test [6]. The residual activity came to 102% in [7], 55% in test [8], 35% in test [9] and 9% in test [10].
With `C[C@@H](N)[C@H]1CC[C@H](C(=O)Nc2ccncc2)CC1`, the residual activity in [1] came to 97%; in test [2], 57%; in [3], 107%; in test [4], 104%; in test [5], 103%; in test [6] it was 97%. Also, the residual activity in test [7] stood at 102%; in test [8], 99%; in [9], 103%; in test [10] it was 110%.
In the case of `O=C1c2ccccc2-[n+]2ccc3c([nH]c4ccccc43)c21`, the residual activity in [1] came to 86%; in test [2], 92%; in test [3] it was 94%; in test [4], 87%; in test [5], 77%; in test [6] it was 75%. For the same compound, the residual activity in test [7] was determined as 98%; in test [8] it was 81%; in [9], 79%; in test [10], 77%.
As for `Cc1ccc(NC2=CC(=O)c3sc(C)nc3C2=O)cc1`, the residual activity in [1] stood at 104%; in [2] it was 106%; in test [3], 96%; in [4] it was 87%; in test [5] it was 96%; in test [6], 82%. The residual activity in [7] worked out at 97%; in test [8], 88%; in test [9], 96%; in [10] it was 88%.
For `O=C(Nc1cccc(Nc2nccc(Nc3cccc(C(F)(F)F)c3)n2)c1)C1CC1`, the residual activity is 89% in [1]; 79% in test [2]; 72% in [3]; 77% in test [4]; 81% in test [5]; 48% in test [6]. Further, the residual activity in test [7] came to 93%; in test [8] it was 94%; in test [9] it was 82%; in [10] it was 78%.
With `c1ccc(-c2n[nH]cc2-c2ccnc3ccccc23)nc1`, the residual activity in test [1] was 103%; in [2], 67%; in test [3], 89%; in test [4], 91%; in [5], 90%; in [6] it was 88%. The residual activity was 89% in test [7], 47% in [8], 25% in test [9] and 2% in [10].
